# Article PMC7862700, “An all-to-all approach to the identification of sequence-specific readers for epigenetic DNA modifications on cytosine”
# Legend:
# Test in all cases: DAPPL (digital affinity profiling via proximity ligation, sequencing); 10 mM Tris-HCl pH 7.5, 50 mM NaCl, 1 mM DTT, 4% glycerol, room temperature, 30 min; GST-TFs on glutathione beads, 16-mer random dsDNA library, 0.1% formaldehyde crosslink after washing; high values mean tight binding
# [1] = target: T1, FLI1 (Homo sapiens, UniProt Q01543 1-452); conditions: protein: recombinant; tags: N-terminal GST; dsDNA, one strand shown
# T1 sequence: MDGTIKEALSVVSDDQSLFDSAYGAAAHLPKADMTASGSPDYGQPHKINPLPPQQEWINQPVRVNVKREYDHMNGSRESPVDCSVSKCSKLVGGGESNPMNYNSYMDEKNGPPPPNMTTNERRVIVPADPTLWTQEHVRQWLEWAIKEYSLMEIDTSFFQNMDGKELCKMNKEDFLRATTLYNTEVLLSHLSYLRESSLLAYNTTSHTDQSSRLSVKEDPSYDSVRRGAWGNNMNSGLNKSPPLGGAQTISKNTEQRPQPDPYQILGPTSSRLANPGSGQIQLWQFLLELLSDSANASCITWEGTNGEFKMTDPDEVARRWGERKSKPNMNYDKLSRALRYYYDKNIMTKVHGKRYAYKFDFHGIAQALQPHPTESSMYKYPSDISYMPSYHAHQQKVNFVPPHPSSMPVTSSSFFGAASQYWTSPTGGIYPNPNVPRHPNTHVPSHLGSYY
# Outline: (§1)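 Human transcription factors carrying a GST fusion were produced in yeast, bound to glutathione beads, tagged with DNA barcodes and pooled together with a tag-only sample. Each pool was held with 200 nmole of a random double-stranded 16-mer DNA library in Tris/NaCl/DTT/glycerol buffer for 30 min at room temperature, then washed, crosslinked in 0.1% formaldehyde, proximity-ligated with BsaI/T4 ligase (1 h, 37 °C), PCR-amplified and sequenced on an Illumina NextSeq500. Binding signal is the read frequency of each hexamer for a given factor divided by its frequency in the tag-only sample.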
# [2] = target: T2, ELK1 (Homo sapiens, UniProt P19419 1-428); conditions: protein: recombinant; tags: N-terminal GST; dsDNA, one strand shown
# T2 sequence: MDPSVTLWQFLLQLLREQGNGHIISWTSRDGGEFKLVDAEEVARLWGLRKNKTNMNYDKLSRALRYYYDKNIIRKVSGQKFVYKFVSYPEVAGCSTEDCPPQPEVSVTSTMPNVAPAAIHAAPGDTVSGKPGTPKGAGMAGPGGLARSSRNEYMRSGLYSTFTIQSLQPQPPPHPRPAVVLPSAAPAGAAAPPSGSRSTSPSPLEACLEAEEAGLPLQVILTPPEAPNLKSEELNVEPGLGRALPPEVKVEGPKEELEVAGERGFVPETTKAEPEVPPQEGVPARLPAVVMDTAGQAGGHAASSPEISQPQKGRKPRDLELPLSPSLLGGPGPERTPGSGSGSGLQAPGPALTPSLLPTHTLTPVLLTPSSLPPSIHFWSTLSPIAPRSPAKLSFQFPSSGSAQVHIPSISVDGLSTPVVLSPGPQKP
# Outline: as §1
# [3] = target: T3, GABPA (Homo sapiens, UniProt Q06546 1-454); conditions: protein: recombinant; tags: N-terminal GST; dsDNA, one strand shown
# T3 sequence: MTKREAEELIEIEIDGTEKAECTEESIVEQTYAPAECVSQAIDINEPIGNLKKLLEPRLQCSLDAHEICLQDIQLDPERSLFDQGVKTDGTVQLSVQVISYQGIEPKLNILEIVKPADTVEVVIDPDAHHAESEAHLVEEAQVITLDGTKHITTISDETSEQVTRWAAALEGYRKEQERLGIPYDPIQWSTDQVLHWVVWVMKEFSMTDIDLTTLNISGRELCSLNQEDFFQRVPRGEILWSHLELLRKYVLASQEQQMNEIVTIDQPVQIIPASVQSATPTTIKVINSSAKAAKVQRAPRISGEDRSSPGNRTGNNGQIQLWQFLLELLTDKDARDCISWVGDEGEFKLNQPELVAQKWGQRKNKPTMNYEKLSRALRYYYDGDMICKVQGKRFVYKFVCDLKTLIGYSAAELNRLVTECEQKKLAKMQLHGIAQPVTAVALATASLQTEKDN
# Outline: as §1
# [4] = target: T4, ERG (Homo sapiens, UniProt P11308 1-479); conditions: protein: recombinant; tags: N-terminal GST; dsDNA, one strand shown
# T4 sequence: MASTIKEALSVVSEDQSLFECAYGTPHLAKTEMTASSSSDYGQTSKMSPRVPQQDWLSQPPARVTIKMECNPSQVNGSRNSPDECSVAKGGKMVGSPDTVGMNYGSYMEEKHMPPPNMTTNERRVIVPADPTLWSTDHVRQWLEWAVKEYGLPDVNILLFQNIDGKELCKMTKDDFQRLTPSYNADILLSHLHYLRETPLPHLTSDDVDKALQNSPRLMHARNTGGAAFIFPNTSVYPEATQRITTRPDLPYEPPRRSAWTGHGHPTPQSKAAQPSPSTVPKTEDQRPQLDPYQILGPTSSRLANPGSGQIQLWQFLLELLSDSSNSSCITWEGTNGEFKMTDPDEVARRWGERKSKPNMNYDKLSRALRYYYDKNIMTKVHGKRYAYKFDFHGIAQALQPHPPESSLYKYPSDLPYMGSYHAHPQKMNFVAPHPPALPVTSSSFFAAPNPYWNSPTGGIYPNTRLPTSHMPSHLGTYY
# Outline: as §1
# [5] = target: ELF1 (Homo sapiens, UniProt P32519 1-619); conditions: protein: recombinant; tags: N-terminal GST; dsDNA, one strand shown
# ELF1, sequence (P32519 whole entry): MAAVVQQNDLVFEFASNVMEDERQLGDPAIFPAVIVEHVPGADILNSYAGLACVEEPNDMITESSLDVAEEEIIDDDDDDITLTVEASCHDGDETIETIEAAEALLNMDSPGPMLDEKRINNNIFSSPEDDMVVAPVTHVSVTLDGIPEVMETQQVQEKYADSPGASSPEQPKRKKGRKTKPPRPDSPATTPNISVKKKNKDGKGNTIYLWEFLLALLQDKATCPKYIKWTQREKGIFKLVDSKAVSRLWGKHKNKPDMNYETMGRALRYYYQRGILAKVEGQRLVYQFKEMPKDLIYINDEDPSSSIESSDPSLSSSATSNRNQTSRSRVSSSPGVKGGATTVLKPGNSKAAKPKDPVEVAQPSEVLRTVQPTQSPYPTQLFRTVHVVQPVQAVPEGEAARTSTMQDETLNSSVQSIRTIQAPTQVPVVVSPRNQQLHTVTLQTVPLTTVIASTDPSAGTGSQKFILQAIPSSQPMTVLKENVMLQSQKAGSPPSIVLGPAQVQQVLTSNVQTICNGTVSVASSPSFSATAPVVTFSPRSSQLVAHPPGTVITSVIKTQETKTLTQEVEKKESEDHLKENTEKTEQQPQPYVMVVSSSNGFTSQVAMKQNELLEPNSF
# Outline: as §1
# [6] = target: T5, EHF (Homo sapiens, UniProt Q9NZC4 1-300); conditions: protein: recombinant; tags: N-terminal GST; dsDNA, one strand shown
# T5 sequence: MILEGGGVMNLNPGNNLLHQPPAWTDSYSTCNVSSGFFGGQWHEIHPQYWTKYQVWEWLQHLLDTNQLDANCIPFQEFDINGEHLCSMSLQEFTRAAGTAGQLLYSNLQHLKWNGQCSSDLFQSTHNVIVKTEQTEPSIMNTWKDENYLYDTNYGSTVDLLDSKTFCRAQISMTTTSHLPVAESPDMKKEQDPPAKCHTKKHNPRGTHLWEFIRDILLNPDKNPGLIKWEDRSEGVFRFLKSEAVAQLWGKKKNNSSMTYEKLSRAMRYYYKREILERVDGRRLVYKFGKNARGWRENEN
# Outline: as §1
# [7] = target: SPI1 (Homo sapiens, UniProt P17947 1-270); conditions: protein: recombinant; tags: N-terminal GST; dsDNA, one strand shown
# Outline: as §1
# [8] = target: SPIB (Homo sapiens, UniProt Q01892 1-262); conditions: protein: recombinant; tags: N-terminal GST; dsDNA, one strand shown
# SPIB, sequence (Q01892 whole entry): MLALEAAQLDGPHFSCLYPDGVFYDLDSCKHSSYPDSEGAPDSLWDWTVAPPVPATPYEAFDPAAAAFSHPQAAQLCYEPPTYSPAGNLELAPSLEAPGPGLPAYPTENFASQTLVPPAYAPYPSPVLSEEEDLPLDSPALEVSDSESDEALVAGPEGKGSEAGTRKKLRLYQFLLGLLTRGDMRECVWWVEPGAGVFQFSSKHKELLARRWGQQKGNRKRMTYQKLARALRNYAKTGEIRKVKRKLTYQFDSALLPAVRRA
# Outline: as §1
# [9] = target: T6, ELK3 (Homo sapiens, UniProt P41970 1-407); conditions: protein: recombinant; tags: N-terminal GST; dsDNA, one strand shown
# T6 sequence: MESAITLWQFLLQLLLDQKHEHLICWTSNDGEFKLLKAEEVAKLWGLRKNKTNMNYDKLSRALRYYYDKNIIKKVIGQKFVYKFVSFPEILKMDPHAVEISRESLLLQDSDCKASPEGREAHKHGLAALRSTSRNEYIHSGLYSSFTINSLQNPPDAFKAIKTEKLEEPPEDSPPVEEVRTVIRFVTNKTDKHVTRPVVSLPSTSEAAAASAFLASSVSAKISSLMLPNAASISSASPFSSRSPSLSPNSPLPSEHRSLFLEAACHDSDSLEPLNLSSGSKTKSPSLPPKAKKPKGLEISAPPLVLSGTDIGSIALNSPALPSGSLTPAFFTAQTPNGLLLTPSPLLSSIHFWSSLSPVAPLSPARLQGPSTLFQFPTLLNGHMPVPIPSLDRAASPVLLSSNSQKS
# Outline: as §1
# [10] = target: T7, FEV (Homo sapiens, UniProt Q99581 1-238); conditions: protein: recombinant; tags: N-terminal GST; dsDNA, one strand shown
# T7 sequence: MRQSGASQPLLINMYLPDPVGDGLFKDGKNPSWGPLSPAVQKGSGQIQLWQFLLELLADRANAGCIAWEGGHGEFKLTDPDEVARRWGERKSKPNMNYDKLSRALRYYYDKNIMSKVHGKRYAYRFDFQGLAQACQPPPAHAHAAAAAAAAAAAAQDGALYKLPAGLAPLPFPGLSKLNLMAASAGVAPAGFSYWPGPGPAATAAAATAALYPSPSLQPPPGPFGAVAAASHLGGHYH
# Outline: as §1
# [11] = target: ETV5 (Homo sapiens, UniProt P41161 1-510); conditions: protein: recombinant; tags: N-terminal GST; dsDNA, one strand shown
# ETV5, sequence (P41161 whole entry): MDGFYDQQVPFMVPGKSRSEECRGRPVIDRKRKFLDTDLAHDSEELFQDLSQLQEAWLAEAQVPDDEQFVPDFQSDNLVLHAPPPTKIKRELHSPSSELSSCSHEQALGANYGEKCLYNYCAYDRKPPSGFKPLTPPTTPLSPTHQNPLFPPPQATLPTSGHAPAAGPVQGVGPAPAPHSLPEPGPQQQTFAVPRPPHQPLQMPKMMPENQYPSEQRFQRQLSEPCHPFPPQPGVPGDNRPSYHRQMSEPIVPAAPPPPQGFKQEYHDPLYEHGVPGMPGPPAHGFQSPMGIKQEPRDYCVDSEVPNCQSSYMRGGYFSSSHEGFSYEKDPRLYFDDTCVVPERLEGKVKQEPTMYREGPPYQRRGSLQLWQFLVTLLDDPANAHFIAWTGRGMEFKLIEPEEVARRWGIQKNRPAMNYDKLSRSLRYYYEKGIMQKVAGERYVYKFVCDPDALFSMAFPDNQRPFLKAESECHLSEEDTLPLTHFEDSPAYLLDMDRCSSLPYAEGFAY
# Outline: as §1
# [12] = target: HSF1 (Homo sapiens, UniProt Q00613 1-529); conditions: protein: recombinant; tags: N-terminal GST; chain copies: 3; dsDNA, one strand shown
# HSF1, sequence (Q00613 whole entry): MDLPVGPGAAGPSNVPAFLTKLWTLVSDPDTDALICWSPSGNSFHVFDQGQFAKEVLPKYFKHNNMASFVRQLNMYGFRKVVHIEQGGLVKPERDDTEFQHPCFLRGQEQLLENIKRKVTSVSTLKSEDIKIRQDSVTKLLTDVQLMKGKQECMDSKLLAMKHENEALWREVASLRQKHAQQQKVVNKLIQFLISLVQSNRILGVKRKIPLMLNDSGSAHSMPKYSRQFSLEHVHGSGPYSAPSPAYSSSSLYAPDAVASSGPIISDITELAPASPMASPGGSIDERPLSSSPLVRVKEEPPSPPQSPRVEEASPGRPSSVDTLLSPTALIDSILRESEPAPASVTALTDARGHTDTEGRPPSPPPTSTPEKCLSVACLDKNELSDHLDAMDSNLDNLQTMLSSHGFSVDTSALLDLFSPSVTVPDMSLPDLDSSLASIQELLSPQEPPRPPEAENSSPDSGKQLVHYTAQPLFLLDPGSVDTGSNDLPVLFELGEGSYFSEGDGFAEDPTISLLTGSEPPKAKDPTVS
# Outline: as §1
# [13] = target: T8, SPIC (Homo sapiens, UniProt Q8N5J4 1-248); conditions: protein: recombinant; tags: N-terminal GST; dsDNA, one strand shown
# T8 sequence: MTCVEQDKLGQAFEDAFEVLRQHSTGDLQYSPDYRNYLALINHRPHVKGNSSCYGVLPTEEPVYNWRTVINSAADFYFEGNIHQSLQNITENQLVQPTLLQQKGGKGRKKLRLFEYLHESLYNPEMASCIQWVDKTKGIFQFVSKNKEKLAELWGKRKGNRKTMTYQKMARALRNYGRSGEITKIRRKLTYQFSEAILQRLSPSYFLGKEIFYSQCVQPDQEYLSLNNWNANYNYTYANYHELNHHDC
# Outline: as §1
# [14] = target: ELF4 (Homo sapiens, UniProt Q99607 1-663); conditions: protein: recombinant; tags: N-terminal GST; dsDNA, one strand shown
# ELF4, sequence (Q99607 whole entry): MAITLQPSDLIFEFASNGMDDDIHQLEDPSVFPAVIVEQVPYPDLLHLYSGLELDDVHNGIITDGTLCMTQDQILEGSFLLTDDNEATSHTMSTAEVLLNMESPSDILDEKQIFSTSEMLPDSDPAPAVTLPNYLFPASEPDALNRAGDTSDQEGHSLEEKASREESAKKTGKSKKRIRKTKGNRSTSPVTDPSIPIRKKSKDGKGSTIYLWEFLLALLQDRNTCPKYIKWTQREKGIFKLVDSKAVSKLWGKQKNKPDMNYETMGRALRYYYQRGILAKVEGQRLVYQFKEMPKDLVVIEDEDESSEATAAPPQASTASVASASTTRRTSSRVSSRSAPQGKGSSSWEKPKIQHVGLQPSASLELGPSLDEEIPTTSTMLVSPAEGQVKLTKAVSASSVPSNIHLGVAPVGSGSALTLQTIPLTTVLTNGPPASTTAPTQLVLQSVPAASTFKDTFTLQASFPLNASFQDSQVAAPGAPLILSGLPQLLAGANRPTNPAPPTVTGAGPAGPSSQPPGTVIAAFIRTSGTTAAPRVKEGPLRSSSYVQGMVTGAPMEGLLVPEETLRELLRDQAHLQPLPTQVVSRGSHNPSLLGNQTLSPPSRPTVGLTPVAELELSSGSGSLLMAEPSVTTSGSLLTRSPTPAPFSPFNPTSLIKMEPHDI
# Outline: as §1
# [15] = target: T9, ELK4 (Homo sapiens, UniProt P28324-2 1-405); conditions: protein: recombinant; tags: N-terminal GST; dsDNA, one strand shown
# T9 sequence: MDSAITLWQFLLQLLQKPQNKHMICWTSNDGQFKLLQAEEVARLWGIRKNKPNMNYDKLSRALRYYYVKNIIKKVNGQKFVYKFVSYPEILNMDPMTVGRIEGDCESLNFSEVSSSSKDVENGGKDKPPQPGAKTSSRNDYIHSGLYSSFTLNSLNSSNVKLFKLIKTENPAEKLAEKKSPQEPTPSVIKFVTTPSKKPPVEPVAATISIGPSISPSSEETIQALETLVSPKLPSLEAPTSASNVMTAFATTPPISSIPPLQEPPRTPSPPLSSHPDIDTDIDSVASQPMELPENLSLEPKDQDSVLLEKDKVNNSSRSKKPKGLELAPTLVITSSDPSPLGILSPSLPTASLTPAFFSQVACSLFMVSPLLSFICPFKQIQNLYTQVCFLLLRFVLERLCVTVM
# Outline: as §1
# [16] = target: T10, ETV2 (Homo sapiens, UniProt O00321 1-342); conditions: protein: recombinant; tags: N-terminal GST; dsDNA, one strand shown
# T10 sequence: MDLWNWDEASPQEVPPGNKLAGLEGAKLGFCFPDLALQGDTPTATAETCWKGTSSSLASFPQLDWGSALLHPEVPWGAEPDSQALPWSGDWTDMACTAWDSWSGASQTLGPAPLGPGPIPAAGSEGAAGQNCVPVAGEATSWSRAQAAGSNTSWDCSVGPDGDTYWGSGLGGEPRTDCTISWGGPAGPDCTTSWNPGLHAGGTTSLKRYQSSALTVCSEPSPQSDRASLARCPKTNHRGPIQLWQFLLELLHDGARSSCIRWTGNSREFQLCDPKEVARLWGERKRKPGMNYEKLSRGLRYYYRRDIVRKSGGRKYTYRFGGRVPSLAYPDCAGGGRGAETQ
# Outline: as §1
# [17] = target: T11, ELF3 (Homo sapiens, UniProt P78545 1-371); conditions: protein: recombinant; tags: N-terminal GST; dsDNA, one strand shown
# T11 sequence: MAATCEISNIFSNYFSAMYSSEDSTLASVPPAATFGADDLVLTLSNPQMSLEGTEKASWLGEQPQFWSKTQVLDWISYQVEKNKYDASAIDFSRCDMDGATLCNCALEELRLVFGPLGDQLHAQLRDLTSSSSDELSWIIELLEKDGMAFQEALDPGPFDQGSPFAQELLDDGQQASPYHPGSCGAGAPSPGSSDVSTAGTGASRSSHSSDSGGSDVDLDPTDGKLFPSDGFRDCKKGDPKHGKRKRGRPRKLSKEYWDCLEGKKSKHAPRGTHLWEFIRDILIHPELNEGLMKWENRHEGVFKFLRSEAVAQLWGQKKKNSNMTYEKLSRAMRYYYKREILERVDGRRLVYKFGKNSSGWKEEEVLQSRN
# Outline: as §1
# [18] = target: CRX (Homo sapiens, UniProt O43186 1-299); conditions: protein: recombinant; tags: N-terminal GST; dsDNA, one strand shown
# CRX, sequence (O43186 whole entry): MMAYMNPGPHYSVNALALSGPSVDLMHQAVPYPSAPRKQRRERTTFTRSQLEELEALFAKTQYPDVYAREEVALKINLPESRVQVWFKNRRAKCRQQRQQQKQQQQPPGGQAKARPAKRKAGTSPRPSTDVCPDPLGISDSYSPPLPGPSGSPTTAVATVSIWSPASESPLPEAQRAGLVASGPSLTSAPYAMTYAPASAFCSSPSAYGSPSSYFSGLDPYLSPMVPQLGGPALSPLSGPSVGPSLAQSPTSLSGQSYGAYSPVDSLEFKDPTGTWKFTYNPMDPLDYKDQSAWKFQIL
# Outline: as §1
# [19] = target: ETV1 (Homo sapiens, UniProt P50549 1-477); conditions: protein: recombinant; tags: N-terminal GST; dsDNA, one strand shown
# ETV1, sequence (P50549 whole entry): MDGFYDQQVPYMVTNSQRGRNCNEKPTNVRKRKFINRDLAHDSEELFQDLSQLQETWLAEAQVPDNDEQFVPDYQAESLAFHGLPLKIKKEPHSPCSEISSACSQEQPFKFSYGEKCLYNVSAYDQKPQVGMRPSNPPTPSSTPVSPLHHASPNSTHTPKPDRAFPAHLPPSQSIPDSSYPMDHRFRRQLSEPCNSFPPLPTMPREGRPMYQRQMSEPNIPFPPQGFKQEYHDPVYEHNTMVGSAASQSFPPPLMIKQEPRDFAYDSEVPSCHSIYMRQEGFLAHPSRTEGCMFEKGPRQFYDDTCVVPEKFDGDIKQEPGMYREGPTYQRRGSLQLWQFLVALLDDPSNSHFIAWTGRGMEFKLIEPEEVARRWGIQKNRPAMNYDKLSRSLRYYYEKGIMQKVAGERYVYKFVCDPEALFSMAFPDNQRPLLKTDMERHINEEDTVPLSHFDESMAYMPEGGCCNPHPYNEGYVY
# Outline: as §1
sequence,measurement,setting,value
TACGAT,binding signal,[1],"1.14 fold enrichment (6-mer frequency, TF over GST control)"
same,binding signal,[2],"1.09 fold enrichment (6-mer frequency, TF over GST control)"
same,binding signal,[3],"1.17 fold enrichment (6-mer frequency, TF over GST control)"
same,binding signal,[4],"1.11 fold enrichment (6-mer frequency, TF over GST control)"
same,binding signal,[5],"1.11 fold enrichment (6-mer frequency, TF over GST control)"
same,binding signal,[6],"1.03 fold enrichment (6-mer frequency, TF over GST control)"
same,binding signal,[7],"1.09 fold enrichment (6-mer frequency, TF over GST control)"
same,binding signal,[8],"1.14 fold enrichment (6-mer frequency, TF over GST control)"
same,binding signal,[9],"1.09 fold enrichment (6-mer frequency, TF over GST control)"
same,binding signal,[10],"1.13 fold enrichment (6-mer frequency, TF over GST control)"
same,binding signal,[11],"1.12 fold enrichment (6-mer frequency, TF over GST control)"
same,binding signal,[12],"1.13 fold enrichment (6-mer frequency, TF over GST control)"
same,binding signal,[13],"1.05 fold enrichment (6-mer frequency, TF over GST control)"
same,binding signal,[14],"1.11 fold enrichment (6-mer frequency, TF over GST control)"
same,binding signal,[15],"1.14 fold enrichment (6-mer frequency, TF over GST control)"
same,binding signal,[16],"1.12 fold enrichment (6-mer frequency, TF over GST control)"
same,binding signal,[17],"1.11 fold enrichment (6-mer frequency, TF over GST control)"
same,binding signal,[18],"1.37 fold enrichment (6-mer frequency, TF over GST control)"
same,binding signal,[19],"1.07 fold enrichment (6-mer frequency, TF over GST control)"
